Source: PubChem BioAssay (NCATS)
Where “and” joins values, the source holds several entries; their conditions need not be identical. Identical values can stand only once. Results filed as inconclusive are left out. Calls of active or inactive are those of the source. The call rests on the fitted dose curve; in most records, active means well fitted curve in the direction sought with a large enough effect; inconclusive means small, poorly fitted or top-dose-only effect, or another doubt; inactive means no such curve, though single readings can be large; an effect the other way counts as inactive or inconclusive.

Tests used:
CRL-7250 = normal cell line; test: Cytotoxic Profiling of Annotated Libraries Using Quantitative High-Throughput Screening (AID 1296008); settings: Five cell lines viability, CellTiter-Glo ATP luminescence, 48-72 h; max response: hits give low values; further: nearly all actives have a fitted effect of over 60% in size
In short: (§1)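 Cytotoxicity was measured as CellTiter-Glo ATP luminescence, read after 10 min at room temperature. Compound treatment of the cells lasted 48 or 72 hr at 37 degrees Celsius in a qHTS format.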

HEK293 = test: as above; settings: Five cell lines viability, CellTiter-Glo ATP luminescence, 48-72 h; max response: hits give low values
In short: as §1

HaCat = test: as above; settings: Five cell lines viability, CellTiter-Glo ATP luminescence, 48-72 h; max response: hits give low values
In short: as §1

KB-3-1 = test: as above; settings: Five cell lines viability, CellTiter-Glo ATP luminescence, 48-72 h; max response: hits give low values
In short: as §1

NIH3T3 = test: as above; settings: Five cell lines viability, CellTiter-Glo ATP luminescence, 48-72 h; max response: hits give low values
In short: as §1

MCC-13 = test: qHTS assay to identify novel small-molecules to repurpose for Merkel cell carcinoma treatment (AID 1296009); settings: MCC and control cell lines, CellTiter-Glo viability, 72 h; series mostly up to 46 µM; further: nearly all actives have a fitted effect of over 60% in size
In short: (§2)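 Cell viability measured by CellTiter-Glo following 72 hr compound treatment at 37 degree celsius, with NPC and MIPE libraries tested in 8- and 11-point concentration series.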

MKL-2 = test: as above; settings: MCC and control cell lines, CellTiter-Glo viability, 72 h; series mostly up to 46 µM
In short: as §2

C33A = test: Primary qHTS to identify gynecologic anti-cancer compounds using libraries of approved drugs and bioactive compounds (AID 1345084); settings: Gynecologic cancer cell panel viability, ATPlite luminescence, 48 h; series mostly up to 57.5 µM; further: nearly all actives have a fitted effect of over 55% in size
In short: (§3)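 Cells, 1,000 per well, plated 16 h, then exposed 48 h at 37 C to compounds. Viability by ATPlite luminescence after 15 min at room temperature.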

CAOV3 = test: as above; settings: Gynecologic cancer cell panel viability, ATPlite luminescence, 48 h; series mostly up to 57.5 µM
In short: as §3

Es-2 = test: as above; settings: Gynecologic cancer cell panel viability, ATPlite luminescence, 48 h; series mostly up to 57.5 µM
In short: as §3

Hek293T = test: as above; settings: Gynecologic cancer cell panel viability, ATPlite luminescence, 48 h, control line for the selectivity index; series mostly up to 57.5 µM
In short: as §3

UISO = test: qHTS assay to identify novel small-molecules to repurpose for Merkel cell carcinoma treatment (AID 1296009); settings: MCC and control cell lines, CellTiter-Glo viability, 72 h; series mostly up to 46 µM; further: nearly all actives have a fitted effect of over 60% in size
In short: as §2

WaGa = test: as above; settings: MCC and control cell lines, CellTiter-Glo viability, 72 h; series mostly up to 46 µM
In short: as §2

CASKI = test: Primary qHTS to identify gynecologic anti-cancer compounds using libraries of approved drugs and bioactive compounds (AID 1345084); settings: Gynecologic cancer cell panel viability, ATPlite luminescence, 48 h; series mostly up to 57.5 µM; further: nearly all actives have a fitted effect of over 55% in size
In short: as §3

MKL-1 = test: qHTS assay to identify novel small-molecules to repurpose for Merkel cell carcinoma treatment (AID 1296009); settings: MCC and control cell lines, CellTiter-Glo viability, 72 h; series mostly up to 46 µM; further: nearly all actives have a fitted effect of over 60% in size
In short: as §2

HeLa = test: Primary qHTS to identify gynecologic anti-cancer compounds using libraries of approved drugs and bioactive compounds (AID 1345084); settings: Gynecologic cancer cell panel viability, ATPlite luminescence, 48 h; series mostly up to 57.5 µM; further: nearly all actives have a fitted effect of over 55% in size
In short: as §3

MCC-26 = test: qHTS assay to identify novel small-molecules to repurpose for Merkel cell carcinoma treatment (AID 1296009); settings: MCC and control cell lines, CellTiter-Glo viability, 72 h; series mostly up to 46 µM; further: nearly all actives have a fitted effect of over 60% in size
In short: as §2
On the % scale 0 is the no-effect control and ±100 the full control effect; potency means the concentration at half of the fitted maximal effect.

COc1cccc2nc(-c3cccs3)nc(NN3C(=O)C=C(C)C3=O)c12
active: Potency (CRL-7250) 2.09 µM and 6.51 µM | Potency (HEK293) 418 nM and 517 nM | Potency (HaCat) 23.5 µM | Potency (KB-3-1) 5.9 µM and 10.3 µM | Potency (NIH3T3) 1.48 µM and 820 nM | Potency (MCC-13) 2640 nM | Potency (MKL-2) 935 nM | Potency (C33A) 31600 nM | Potency (CAOV3) 15800 nM | Potency (Es-2) 2510 nM | Potency (Hek293T) 1410 nM

CC(C)(C)c1cnc(CSc2cnc(NC(=O)C3CCNCC3)s2)o1
active: Potency (CRL-7250) 132 nM | Potency (HEK293) 418 nM | Potency (HaCat) 1.32 µM | Potency (KB-3-1) 332 nM | Potency (NIH3T3) 3320 nM | Potency (UISO) 743 nM

CC(=O)Nc1nc(C)c(-c2ccc(Cl)c(S(=O)(=O)NCCO)c2)s1
active: Potency (CRL-7250) 1.66 µM and 13 µM | Potency (HEK293) 4.18 µM and 11.6 µM | Potency (HaCat) 6.51 µM | Potency (KB-3-1) 9350 nM | Potency (NIH3T3) 3.32 µM and 2.59 µM | Potency (WaGa) 5900 nM | Potency (CAOV3) 14100 nM | Potency (CASKI) 12600 nM

COc1cc2nccc(Oc3ccc(NC(=O)C4(C(=O)Nc5ccc(F)cc5)CC4)cc3)c2cc1OC
active: Potency (CRL-7250) 1.48 µM and 13 µM | Potency (HEK293) 14.8 µM and 16.4 µM | Potency (HaCat) 16.6 µM and 25.9 µM | Potency (KB-3-1) 23500 nM | Potency (NIH3T3) 332 nM and 1.64 µM | Potency (MKL-1) 2960 nM | Potency (WaGa) 2090 nM
inactive: Potency (Es-2) | Potency (HeLa) | Potency (Hek293T)

COc1ccc(C=Cc2cc(OC)c(OC)c(OC)c2)cc1O
inactive: max response (CRL-7250) -82.4% | max response (HEK293) -79.1% | max response (HaCat) -0.114% | max response (NIH3T3) -49.1% | Potency (MCC-13) | Potency (MKL-2) | Potency (WaGa)
active: Potency (KB-3-1) 1 nM

CC(NCc1ccc2c(c1)nc(NC(=O)c1ccc(-c3cn[nH]c3)s1)n2CC(C)(C)O)C(C)(C)C (stereo not given)
active: Potency (CRL-7250) 296 nM | Potency (HEK293) 132 nM | Potency (HaCat) 0.743 µM | Potency (KB-3-1) 209 nM | Potency (NIH3T3) 590 nM | Potency (MCC-13) 2350 nM | Potency (MKL-1) 332 nM | Potency (UISO) 1320 nM | Potency (WaGa) 526 nM

CN(C)Cc1c(C(=O)NCCOc2ccc(C(=O)NO)cc2)oc2ccccc12
active: Potency (CRL-7250) 4.69 µM and 4.61 µM | Potency (HEK293) 1.87 µM and 1.16 µM | Potency (HaCat) 4.11 µM | Potency (KB-3-1) 1.48 µM and 1.3 µM | Potency (NIH3T3) 3.72 µM and 3.26 µM | Potency (MCC-13) 8330 nM | Potency (MKL-2) 662 nM | Potency (WaGa) 332 nM | Potency (C33A) 4470 nM | Potency (CASKI) 3980 nM | Potency (Es-2) 5010 nM | Potency (HeLa) 2820 nM | Potency (Hek293T) 2820 nM

Cc1nc2ccc(CN(C)c3ccc(C(=O)N[C@@H](CCC(=O)O)C(=O)O)s3)cc2c(=O)[nH]1
active: Potency (HEK293) 47.3 nM | Potency (HaCat) 0.0332 µM | Potency (NIH3T3) 119 nM | Potency (WaGa) 83.3 nM
inactive: max response (CRL-7250) -19.7% | max response (KB-3-1) 1.14% | Potency (MCC-26) | Potency (MKL-2) | Potency (C33A) | Potency (CAOV3) | Potency (CASKI) | Potency (Hek293T)

O=C(Nc1ncc(-c2cc(C(F)F)nn2-c2c(Cl)cccc2Cl)s1)C1CC1
active: Potency (CRL-7250) 1.48 µM and 3.66 µM | Potency (HEK293) 1050 nM | Potency (KB-3-1) 590 nM and 820 nM | Potency (NIH3T3) 1.18 µM and 1.46 µM | Potency (Es-2) 3160 nM | Potency (HeLa) 2510 nM
inactive: max response (HaCat) -7.36% and -20.3%

Nc1ncnc2c1c(-c1cnc3[nH]ccc3c1)nn2C1CCCC1
active: Potency (CRL-7250) 118 nM and 920 nM | Potency (HEK293) 1.48 µM and 2.59 µM | Potency (HaCat) 2.64 µM and 1.84 µM | Potency (KB-3-1) 1.66 µM and 4.61 µM | Potency (NIH3T3) 83.3 nM and 517 nM | Potency (MCC-13) 4180 nM | Potency (UISO) 4690 nM | Potency (CASKI) 11200 nM | Potency (Es-2) 10000 nM | Potency (HeLa) 10000 nM | Potency (Hek293T) 7940 nM
